Laboratory results from PubChem BioAssay AID1970 (National Center for Advancing Translational Sciences (NCATS), 2009).
Results filed as inconclusive are left out. Calls of active or inactive are those of the source. Calls follow the shape of the dose curve; as a rule, active = well fitted inhibition curve with a large enough effect; inconclusive = small, poorly fitted or top-dose-only effect; inactive = flat fitted curve, though single readings scatter.

Biological target: Dual specificity protein kinase CLK4 (Homo sapiens) (UniProt Q9HAZ1)
Sequence (Q9HAZ1 whole entry, looked up): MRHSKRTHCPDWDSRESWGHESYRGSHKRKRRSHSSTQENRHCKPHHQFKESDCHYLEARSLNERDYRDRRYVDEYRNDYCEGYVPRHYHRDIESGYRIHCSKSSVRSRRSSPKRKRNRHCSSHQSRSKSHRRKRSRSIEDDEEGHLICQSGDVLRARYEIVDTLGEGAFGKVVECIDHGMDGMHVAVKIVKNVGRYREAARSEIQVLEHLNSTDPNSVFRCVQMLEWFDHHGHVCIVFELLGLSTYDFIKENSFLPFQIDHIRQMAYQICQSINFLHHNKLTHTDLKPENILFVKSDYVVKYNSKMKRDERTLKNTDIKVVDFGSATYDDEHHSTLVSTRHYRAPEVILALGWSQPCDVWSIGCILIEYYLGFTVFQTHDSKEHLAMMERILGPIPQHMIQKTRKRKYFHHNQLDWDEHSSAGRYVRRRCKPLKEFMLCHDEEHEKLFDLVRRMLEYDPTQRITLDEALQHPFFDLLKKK
Test: Confirmation Assay for Inhibitors of CDC-like Kinase 4 (Kinase-Glo Assay)
Conditions: recombinant Clk4, Kinase-Glo ATP depletion luminescence
Protocol: NIH Molecular Libraries Probe Production Centers Network [MLPCN] NIH Chemical Genomics Center [NCGC] MLPCN Grant: 1R03MH084827-01 Assay Submitter (PI): Tom Misteli NCGC Assay Overview: Clk4 (Invitrogen, cat# PV3839) was assayed using ATP and the RS repeat peptide (AnaSpec cat # 61722) as substrates. Following the Clk4 reaction, the remaining ATP levels were detected using Promega Kinase-Glo technology wherein the remaining ATP from the kinase reaction is detected using Ultra-Glo luciferase and D-luciferin which generates a bioluminescence signal from the ATP.
NCGC Assay Protocol Summary: Two uL/well of substrate-buffer solution (100 uM RS peptide, 1 uM ATP, 25 mM Tris pH7.5, 10 mM MgCl2, 0.5 mM EGTA, 2.5 mM DTT, 0.01% Triton X-100 final concentration) was dispensed into 1536-well, assay plates (Greiner, solid white medium-binding plates) with Aurora Discovery BioRAPTR Flying Reagent Dispenser (FRD; Beckton-Dickenson). Using a Kalypsys pin tool equipped with a 1536-pin tool, 23 nL of compound solution was transferred to the assay plate. […] Luminescence was detected with the ViewLux plate reader (Perkin Elmer, Waltham, MA) after 5 min incubation using a 5 second exposure time and 2x binning.

How did the Potency turn out when COc1ccc2c(c1)[nH]c1c(C)nccc12 was run?
The Potency was 67.1 nM (active).
